Source: PubChem
Dicer processing: human Dicer pre-microRNA cleavage inhibition. AID 1347074. 47,000 tested, 6% active. z-score at 25 µM. cat-ELCCA pre-miR-21 Dicer processing, chemiluminescence; stronger effect = higher value. Q9UPY3; in the data active = z-score above about 3, passing the limit was not always enough;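 also: plate controls were vehicle for no effect and no enzyme for full effect; higher signal means more uncleaved substrate so more Dicer inhibition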
Target sequence (Q9UPY3 whole entry, looked up): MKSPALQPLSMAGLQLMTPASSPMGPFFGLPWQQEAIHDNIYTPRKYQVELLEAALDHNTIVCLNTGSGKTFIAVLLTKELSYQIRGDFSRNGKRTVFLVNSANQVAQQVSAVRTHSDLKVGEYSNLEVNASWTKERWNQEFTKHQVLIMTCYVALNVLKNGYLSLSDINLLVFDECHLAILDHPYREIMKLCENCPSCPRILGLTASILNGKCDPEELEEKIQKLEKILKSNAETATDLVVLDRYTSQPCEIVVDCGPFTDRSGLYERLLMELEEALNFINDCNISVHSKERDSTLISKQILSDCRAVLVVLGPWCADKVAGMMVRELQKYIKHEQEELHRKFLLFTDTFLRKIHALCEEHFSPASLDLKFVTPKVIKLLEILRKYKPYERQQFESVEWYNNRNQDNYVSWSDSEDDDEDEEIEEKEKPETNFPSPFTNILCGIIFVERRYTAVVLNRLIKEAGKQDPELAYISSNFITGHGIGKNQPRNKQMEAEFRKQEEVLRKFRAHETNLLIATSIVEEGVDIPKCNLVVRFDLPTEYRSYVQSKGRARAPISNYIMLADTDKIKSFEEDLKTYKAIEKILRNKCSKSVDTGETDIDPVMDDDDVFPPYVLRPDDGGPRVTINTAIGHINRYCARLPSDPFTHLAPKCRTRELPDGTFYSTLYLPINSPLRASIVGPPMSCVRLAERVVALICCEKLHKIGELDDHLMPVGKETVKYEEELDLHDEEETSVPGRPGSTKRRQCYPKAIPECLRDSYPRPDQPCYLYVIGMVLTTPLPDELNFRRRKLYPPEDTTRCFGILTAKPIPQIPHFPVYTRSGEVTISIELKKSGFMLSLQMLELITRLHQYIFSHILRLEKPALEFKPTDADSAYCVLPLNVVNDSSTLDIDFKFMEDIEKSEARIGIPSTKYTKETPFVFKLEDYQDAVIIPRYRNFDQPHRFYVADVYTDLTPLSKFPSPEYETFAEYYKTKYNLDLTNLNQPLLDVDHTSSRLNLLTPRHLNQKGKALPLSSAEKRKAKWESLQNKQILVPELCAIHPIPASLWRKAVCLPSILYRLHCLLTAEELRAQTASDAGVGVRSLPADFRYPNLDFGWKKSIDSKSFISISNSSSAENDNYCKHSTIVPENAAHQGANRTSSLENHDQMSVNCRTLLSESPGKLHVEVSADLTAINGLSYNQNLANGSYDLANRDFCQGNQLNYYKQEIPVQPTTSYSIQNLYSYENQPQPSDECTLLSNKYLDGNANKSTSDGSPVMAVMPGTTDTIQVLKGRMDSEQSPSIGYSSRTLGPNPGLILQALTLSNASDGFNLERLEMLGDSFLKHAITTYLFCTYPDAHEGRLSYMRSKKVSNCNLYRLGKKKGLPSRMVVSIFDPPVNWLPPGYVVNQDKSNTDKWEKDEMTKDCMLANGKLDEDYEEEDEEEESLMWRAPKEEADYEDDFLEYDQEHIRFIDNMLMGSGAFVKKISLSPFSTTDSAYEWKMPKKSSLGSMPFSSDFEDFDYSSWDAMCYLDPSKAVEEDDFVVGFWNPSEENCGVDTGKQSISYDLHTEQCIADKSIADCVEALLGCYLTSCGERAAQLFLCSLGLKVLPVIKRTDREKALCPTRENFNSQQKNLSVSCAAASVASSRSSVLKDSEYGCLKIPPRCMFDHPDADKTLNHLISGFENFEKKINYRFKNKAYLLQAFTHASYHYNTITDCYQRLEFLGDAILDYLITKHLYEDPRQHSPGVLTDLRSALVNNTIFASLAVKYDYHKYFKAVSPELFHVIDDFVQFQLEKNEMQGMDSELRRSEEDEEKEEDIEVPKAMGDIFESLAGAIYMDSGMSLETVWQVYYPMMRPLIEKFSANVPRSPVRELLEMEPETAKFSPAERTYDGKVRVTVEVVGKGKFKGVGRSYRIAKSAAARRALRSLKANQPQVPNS
Starred values were filed as active, the others as inactive. The entries come from a sample that favours hits as a whole.

SMILES	Dicer processing
COC(=O)CSCc1n[nH]c(=O)c2ccccc12	-0.76
C=CCNc1nc(-c2ccc(O)c(OC)c2)cs1	-0.25
FC(F)(F)c1cccc(NCCNc2nccc(C(F)(F)F)n2)n1	0.11
Cc1c(C(=O)Nc2ccc(Cl)cc2)cc(-c2ccccc2)n1-c1ccccc1	-0.69
CS(=O)(=O)c1ccc2nc(N)sc2c1	2.5
O=C(O)COc1ccc(/C=C/c2nc(-c3ccccc3O)n(-c3ccccc3)n2)cc1	1.3
Cc1[nH]c(=S)[nH]c(=O)c1Oc1ccccc1	0.14
COc1ccc(-c2c(C)nn3c4c(cnc23)C(=O)CC(C)(C)C4)cc1	2.3
CC(C)(C)OC(=O)NC1CCN(c2ncc(C(F)(F)F)cc2Cl)CC1	-1.1
Cc1cc(C)c(C#N)c(SCC(=O)n2nc(C)cc2C)n1	-0.01
CCc1ccccc1NNC(=O)CCc1ccccc1	-0.71
COc1ccc(-c2cc(=S)sc(N)c2C#N)cc1OC	-2.7
COc1cccc(C2Nc3ccccc3NC3=C2C(=O)CC(c2ccc(OC)c(OC)c2)C3)c1 (configuration not stated)	-0.54
O=C(NCc1ccc(S(=O)(=O)N2CCN(C3c4ccccc4-c4ccccc43)CC2)s1)c1ccccc1	1.1
Cc1c(S(=O)(=O)Nc2ccc3c(c2)OCCO3)sc2ccc(Cl)cc12	0.83
Cn1nccc1NC(=O)c1ccccc1	-0.76
CCOC(=O)c1cnc2n(c1=O)CCS2	3.2*
COC(=O)Cc1nc(Nc2ccccc2)sc1C	-0.11
Cc1ccc(S(=O)(=O)Nc2nc3n(n2)C(c2ccccc2)C=C(c2ccccc2)N3)cc1 (configuration not stated)	-0.53
CC1CCN(C(=O)Cn2nnc3sc4c(c3c2=O)CCC(C)C4)CC1 (configuration not stated)	3*
OC(CN1CCOCC1)Cn1c2ccc(Br)cc2c2cc(Br)cc(Br)c21 (configuration not stated)	0.42
Cc1cc(Br)c(-n2nc(C)c3c(C)cc(=O)oc32)cc1C	0.66
O=C(C1=NNCC1c1ccccc1)c1cc2ccccc2c2ccccc12 (configuration not stated)	1.3
Cc1ccc(NC(=S)Nc2ccc(S(=O)(=O)N3CCCCC3)cc2)cc1F	1.3
O=C(CSc1nn2cnnc2s1)N1CCc2ccccc21	3.1*
SMILES	Dicer processing
C(=N\Nc1ncnc2sc(-c3ccccc3)cc12)/c1cccs1	1.1
COc1ccc(SCCC(=O)NNS(=O)(=O)c2cccs2)cc1	-0.29
CC(C)S(=O)(=O)c1csc(C(=O)NNS(=O)(=O)c2ccc(Cl)cc2)c1-n1cccc1	-0.91
Cc1ccc(C(=O)C2C(=O)c3ccccc3C2=O)cc1	0.21
CCC(C)OC(=O)Cn1nnc2sc3c(c2c1=O)CCC(C)C3 (configuration not stated)	2
O=c1oc(-c2ccc(Br)cc2)nc2ccccc12	3*
O=C1NC(=O)c2cc(S(=O)(=O)NCCCO)cc3cccc1c23	-0.38
O=C(O)CSc1nnc2c(n1)[nH]c1ccccc12	-0.46
Cc1ccc(-c2nc(-c3ccc(Cl)cc3)no2)c(Cl)c1	0.01
CC(C)(C)c1[nH]nc2c1C(c1ccc(Cl)cc1)C(C#N)=C(N)O2 (configuration not stated)	-2
CCOC(=O)CSc1ncnc2sc3c(c12)CCC(C)C3 (configuration not stated)	1.1
O=C(Nc1csnc1-c1c(Cl)cccc1Cl)NN1CCOCC1	-0.81
COCCOC(=O)C1=C(C)NC2=C(C(=O)CC(c3cccs3)C2)C1c1ccc(OC(C)=O)cc1 (configuration not stated)	2.1
Nc1c(C(=O)N/N=C/c2ccc(Cl)cc2)sc2nnc(-c3ccccc3)c(-c3ccccc3)c12	1
O=C1c2cccc3c([N+](=O)[O-])ccc(c23)C(=O)N1Cc1ccco1	1.6
CC1=CC(C)(C)N(S(=O)(=O)c2ccc(F)cc2)c2ccc(C)cc21	-0.75
O=c1cc(-c2ccc(O)c(O)c2)oc2cc(O)cc(O)c12	12*
CCS(=O)(=O)c1ccc2oc(=O)[nH]c2c1	1.5
Cc1ccc(C(=O)CC2(O)C(=O)N(Cc3ccc(Cl)cc3)c3ccccc32)cc1 (configuration not stated)	2.7
CC(C)c1c(O)nc(SCC(=O)N2CCc3ccccc32)n(-c2ccccc2)c1=O	-1.1
Cc1nn(-c2ccccc2)nc1CNS(=O)(=O)c1cccs1	2.8
NC(=O)CSc1nc2ccccc2c(=O)[nH]1	-0.39
C/S(=N\S(=O)(=O)c1cccc2nsnc12)c1ncc(Cl)cc1C(F)(F)F (configuration not stated)	0.1
COC(=O)C12CC3CC(C1)CC(C(=O)OC)(C3)C2	1.3
CSc1nc(C)nc(Nc2ccc(Cl)cc2Cl)c1C#N	-0.83
SMILES	Dicer processing
CCOc1ccc(-c2nc3cc(N)ccc3o2)cc1	1.5
CCN(CC)CCSc1nc(O)c(C(C)C)c(=O)[nH]1	4.2*
Cc1nnc(N2C(=O)C(O)=C(C(=O)c3cccs3)C2c2ccc(Cl)cc2)s1 (configuration not stated)	0.95
[Cl-].[Cl][Pt].[NH2-].[NH2-].c1ccncc1	0.41
Cc1nc(C)c(-c2csc(Nc3ccc(C(=O)O)cc3)n2)s1	-1.9
O=S(=O)(c1ccccc1)N1CCCC1c1cccs1 (configuration not stated)	-0.38
Cn1c(=O)c2c(nc(Cl)n2Cc2ccc(F)cc2)n(C)c1=O	3.1*
O=C(Cn1c(=O)sc2ccccc21)Nc1nc(-c2ccc(Br)cc2)cs1	-0.5
COC(=O)CSC1=C(C#N)C(=O)NC(c2ccc(OC)c(OC)c2)S1 (configuration not stated)	1.3
Cc1ccc(N2C(=O)CC(=O)N(c3ccc(C)c(C)c3)C2=S)cc1C	0.05
N#Cc1c(C(F)(F)F)cc(-c2cccs2)nc1Sc1ccc(Cl)cc1	1.3
CCOc1ccc(OCCSc2nc(C)cc(=O)[nH]2)cc1	0.06
O=S(=O)(c1ccc(-c2ccccc2)cc1)N1CCSC1c1ccccc1 (configuration not stated)	3.8*
Fc1ccc(Cn2c(-c3cncs3)nc3ccccc32)cc1	2.4
Cc1cc(NC(=O)C(C)Sc2nc(-c3ccccc3)cc(C(F)(F)F)n2)no1 (configuration not stated)	-0.57
Cc1cc(C)c(-n2nnnc2SCC(=O)C(C)(C)C)c(C)c1	-0.19
O=C(Nc1nc2ccsc2c(=O)s1)c1ccco1	0.51
CCOc1cc(CNCCO)cc(Cl)c1OCc1cccs1	-0.58
COc1ccc(-c2nc3cc(N)ccc3o2)cc1Br	3.2*
COc1ccc(Nc2cc(C)nc(N3CCOCC3)n2)cc1	6.7*
Cc1cc(Cl)cc2c1C(=O)/C(=C\c1ccccc1O)S2	5*
O=C1CCCc2c1cc(C(=O)NC1CCSC1=O)c(=O)n2-c1ccccc1 (configuration not stated)	1.2
COc1ccc(OC)c(SCC(=O)O)c1	-1.8
COC(=S)NC(=O)/C=C/c1ccccc1	3.5*
O=C1COCC(=O)N1CCc1c[nH]c2ccccc12	-1.2
O=C1c2cc(S(=O)(=O)N3CCCCCC3)cc([N+](=O)[O-])c2-c2c1cc(S(=O)(=O)N1CCCCCC1)cc2[N+](=O)[O-]	-0.52
CC(C)CNC(=O)Cn1cnc2c1c(=O)n(C)c(=O)n2C	0.1
CN(C)c1ncnc2c1C(c1ccc(Br)cc1)c1c(ncnc1N(C)C)O2	5*
Cc1ccc(S(=O)(=O)C(CC(=O)c2ccc(F)cc2)c2ccco2)cc1 (configuration not stated)	3.2*
